Laboratory results published in the supplement of paper PMC10849652.
The full data set covers some 7,900 targets. This sample favours those with a hit. About 0.6% of all pairs of compound and target were hits.

The targets below were run with Cn1cc(-c2ccc3c(c2)CCN3C(=O)Cc2cccc(C(F)(F)F)c2)c2c(N)ncnc21 (assay: log2 fold change, soluble protein after heating vs DMSO (PISA); higher = thermal stabilisation; K562 cells, 10 uM, 30 min; active = over 0.2 and 3.5 SD of the protein, either way, in both replicates (recomputed)).
Method in brief: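 Aliquots of K562 cells (2×10^6 cells/mL) treated with 10 μM compound for 30 min were heated for 3 min over 48°C-58°C. After pooling and extraction in PBS with 0.5% NP-40 at 4°C, soluble protein from a 21,000xg, 90 min spin was quantified by TMTpro 16plex LC-MS/MS with channel sums equalised. Thermal stability is expressed against control samples, from duplicates, as a log2 fold change.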

UniProt P33240, sequence (P33240 whole entry, looked up): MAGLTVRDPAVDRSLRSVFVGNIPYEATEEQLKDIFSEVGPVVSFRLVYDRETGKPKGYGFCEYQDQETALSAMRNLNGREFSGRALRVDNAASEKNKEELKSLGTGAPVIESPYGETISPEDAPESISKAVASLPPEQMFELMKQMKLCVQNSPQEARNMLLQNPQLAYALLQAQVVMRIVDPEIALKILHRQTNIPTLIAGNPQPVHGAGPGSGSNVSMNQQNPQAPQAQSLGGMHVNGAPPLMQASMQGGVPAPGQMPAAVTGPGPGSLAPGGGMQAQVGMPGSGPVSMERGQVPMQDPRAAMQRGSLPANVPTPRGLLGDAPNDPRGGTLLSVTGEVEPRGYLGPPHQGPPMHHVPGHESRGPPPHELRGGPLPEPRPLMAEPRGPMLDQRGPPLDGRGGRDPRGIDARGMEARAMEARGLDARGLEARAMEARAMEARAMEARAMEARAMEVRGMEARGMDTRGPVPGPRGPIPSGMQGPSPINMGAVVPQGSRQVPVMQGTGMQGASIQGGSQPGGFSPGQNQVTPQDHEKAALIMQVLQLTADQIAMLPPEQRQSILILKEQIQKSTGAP
UniProt Q5T6V5, sequence (Q5T6V5 whole entry, looked up): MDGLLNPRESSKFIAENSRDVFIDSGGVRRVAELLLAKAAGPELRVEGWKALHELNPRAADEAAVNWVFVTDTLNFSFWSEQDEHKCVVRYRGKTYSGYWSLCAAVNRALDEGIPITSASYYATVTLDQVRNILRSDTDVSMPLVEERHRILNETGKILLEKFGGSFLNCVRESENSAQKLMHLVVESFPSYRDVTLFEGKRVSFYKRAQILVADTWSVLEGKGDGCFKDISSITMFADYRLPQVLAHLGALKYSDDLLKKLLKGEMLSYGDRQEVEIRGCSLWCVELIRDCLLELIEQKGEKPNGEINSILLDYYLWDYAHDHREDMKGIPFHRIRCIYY
UniProt P61024, sequence (P61024 whole entry, looked up): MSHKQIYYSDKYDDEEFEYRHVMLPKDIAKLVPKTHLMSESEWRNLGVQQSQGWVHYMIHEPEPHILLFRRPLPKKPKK
UniProt P67870, sequence (P67870 whole entry, looked up): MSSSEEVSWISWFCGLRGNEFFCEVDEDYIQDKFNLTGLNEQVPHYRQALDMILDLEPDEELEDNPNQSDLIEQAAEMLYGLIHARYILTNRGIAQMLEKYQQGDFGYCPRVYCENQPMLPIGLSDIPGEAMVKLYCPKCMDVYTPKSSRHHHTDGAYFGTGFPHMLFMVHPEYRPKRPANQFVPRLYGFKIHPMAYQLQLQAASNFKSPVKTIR
UniProt O75122, sequence (O75122 whole entry, looked up): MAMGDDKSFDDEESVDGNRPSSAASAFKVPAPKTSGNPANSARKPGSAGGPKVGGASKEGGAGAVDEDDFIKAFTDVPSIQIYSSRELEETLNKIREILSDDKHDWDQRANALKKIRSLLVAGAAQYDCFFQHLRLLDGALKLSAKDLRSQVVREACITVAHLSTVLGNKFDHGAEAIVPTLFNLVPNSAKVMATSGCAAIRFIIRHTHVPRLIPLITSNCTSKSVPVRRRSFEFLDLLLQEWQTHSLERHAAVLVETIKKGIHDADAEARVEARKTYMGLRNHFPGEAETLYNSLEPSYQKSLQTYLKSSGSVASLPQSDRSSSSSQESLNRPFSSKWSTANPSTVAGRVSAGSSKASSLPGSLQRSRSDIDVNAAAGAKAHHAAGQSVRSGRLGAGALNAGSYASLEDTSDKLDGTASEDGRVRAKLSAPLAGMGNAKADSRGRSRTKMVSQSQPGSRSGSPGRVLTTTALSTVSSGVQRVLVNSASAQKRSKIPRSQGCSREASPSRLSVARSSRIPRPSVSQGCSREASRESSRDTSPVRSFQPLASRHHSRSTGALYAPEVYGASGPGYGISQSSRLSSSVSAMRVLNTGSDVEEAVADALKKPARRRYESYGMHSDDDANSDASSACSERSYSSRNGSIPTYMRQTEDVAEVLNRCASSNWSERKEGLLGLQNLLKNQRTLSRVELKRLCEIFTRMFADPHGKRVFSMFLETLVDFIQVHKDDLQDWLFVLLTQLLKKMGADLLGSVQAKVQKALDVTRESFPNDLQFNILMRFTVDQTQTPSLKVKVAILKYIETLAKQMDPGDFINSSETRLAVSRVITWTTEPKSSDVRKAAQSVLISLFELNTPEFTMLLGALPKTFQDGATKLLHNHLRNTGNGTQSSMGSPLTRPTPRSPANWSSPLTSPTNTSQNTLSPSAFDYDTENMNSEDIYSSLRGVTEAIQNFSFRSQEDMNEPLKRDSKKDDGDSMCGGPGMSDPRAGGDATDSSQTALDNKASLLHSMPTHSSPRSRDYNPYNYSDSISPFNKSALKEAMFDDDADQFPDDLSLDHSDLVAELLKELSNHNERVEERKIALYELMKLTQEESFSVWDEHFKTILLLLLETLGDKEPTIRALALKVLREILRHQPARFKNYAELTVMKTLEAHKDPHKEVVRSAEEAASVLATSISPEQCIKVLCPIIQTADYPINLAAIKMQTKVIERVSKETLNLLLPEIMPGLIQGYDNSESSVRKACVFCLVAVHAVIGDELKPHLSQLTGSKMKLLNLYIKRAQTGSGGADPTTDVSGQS
UniProt Q86X83, sequence (Q86X83 whole entry, looked up): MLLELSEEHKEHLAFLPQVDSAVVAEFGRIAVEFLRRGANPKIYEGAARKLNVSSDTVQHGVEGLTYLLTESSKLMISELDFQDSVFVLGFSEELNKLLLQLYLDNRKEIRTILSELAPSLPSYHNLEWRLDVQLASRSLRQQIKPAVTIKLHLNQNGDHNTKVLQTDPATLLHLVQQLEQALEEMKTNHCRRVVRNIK
UniProt Q14839, sequence (Q14839 whole entry, looked up): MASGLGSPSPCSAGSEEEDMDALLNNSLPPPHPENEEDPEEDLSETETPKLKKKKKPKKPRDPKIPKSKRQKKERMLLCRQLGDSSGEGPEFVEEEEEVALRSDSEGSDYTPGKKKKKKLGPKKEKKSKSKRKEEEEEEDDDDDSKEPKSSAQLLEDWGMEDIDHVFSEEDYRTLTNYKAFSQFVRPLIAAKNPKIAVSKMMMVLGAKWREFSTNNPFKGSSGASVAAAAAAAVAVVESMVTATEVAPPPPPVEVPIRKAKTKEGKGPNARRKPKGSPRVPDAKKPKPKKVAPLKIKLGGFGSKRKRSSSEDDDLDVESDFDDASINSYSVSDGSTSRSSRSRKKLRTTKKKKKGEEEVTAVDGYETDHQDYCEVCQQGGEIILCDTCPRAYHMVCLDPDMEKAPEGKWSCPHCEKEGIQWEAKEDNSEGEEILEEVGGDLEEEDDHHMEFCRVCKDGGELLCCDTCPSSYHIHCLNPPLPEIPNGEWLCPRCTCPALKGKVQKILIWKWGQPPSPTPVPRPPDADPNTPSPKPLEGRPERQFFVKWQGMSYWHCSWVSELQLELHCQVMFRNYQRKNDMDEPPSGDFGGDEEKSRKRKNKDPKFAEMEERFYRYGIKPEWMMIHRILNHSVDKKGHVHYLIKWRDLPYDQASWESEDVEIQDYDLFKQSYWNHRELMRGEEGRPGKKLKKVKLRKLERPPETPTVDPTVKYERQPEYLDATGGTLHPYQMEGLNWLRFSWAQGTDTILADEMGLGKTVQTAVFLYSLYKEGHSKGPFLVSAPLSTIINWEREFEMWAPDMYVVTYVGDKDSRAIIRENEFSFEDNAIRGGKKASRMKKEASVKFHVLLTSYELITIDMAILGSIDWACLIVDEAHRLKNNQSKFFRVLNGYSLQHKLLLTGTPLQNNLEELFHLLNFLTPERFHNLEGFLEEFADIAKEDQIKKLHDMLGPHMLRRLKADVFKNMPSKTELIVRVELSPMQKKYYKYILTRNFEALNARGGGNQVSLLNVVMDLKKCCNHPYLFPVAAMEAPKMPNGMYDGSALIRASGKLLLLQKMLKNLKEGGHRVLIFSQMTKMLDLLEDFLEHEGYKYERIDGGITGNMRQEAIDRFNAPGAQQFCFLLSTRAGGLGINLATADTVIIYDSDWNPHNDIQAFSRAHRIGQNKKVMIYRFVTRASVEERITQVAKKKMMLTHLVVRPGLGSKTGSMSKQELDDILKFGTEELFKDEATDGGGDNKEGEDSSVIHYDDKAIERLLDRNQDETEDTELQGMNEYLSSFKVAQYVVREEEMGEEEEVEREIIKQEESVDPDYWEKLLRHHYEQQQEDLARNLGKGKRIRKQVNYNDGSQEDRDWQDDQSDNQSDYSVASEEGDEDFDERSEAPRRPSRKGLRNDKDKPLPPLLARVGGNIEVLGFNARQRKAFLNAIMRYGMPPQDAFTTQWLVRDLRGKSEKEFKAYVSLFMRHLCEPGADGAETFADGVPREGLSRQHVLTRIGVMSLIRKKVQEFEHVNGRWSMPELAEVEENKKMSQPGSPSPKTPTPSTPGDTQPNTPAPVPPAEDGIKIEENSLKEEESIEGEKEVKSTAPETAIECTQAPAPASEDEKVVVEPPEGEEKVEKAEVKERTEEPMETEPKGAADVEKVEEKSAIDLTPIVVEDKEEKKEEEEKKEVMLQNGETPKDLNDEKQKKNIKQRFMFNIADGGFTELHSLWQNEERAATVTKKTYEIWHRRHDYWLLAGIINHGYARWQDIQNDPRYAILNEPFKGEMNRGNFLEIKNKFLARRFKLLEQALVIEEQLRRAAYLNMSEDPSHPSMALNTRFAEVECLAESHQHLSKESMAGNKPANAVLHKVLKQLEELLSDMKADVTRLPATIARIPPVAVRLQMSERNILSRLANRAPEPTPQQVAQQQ
UniProt P45973, sequence (P45973 whole entry, looked up): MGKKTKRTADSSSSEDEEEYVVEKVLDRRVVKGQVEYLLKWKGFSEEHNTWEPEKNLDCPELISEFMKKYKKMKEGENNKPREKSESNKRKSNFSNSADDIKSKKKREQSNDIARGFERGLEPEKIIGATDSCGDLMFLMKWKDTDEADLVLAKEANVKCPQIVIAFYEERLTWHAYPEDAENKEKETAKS
UniProt Q8WUX2, sequence (Q8WUX2 whole entry, looked up): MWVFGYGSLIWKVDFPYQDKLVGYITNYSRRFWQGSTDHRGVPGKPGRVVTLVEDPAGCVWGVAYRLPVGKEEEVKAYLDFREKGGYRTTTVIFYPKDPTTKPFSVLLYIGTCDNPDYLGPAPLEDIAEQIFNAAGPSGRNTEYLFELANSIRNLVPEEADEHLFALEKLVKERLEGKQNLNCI

log2 fold change, inactive:
C9orf64 (UniProt Q5T6V5) 0.079
CELF2 isoform 3 (UniProt O95319) -0.022
CAMSAP1 isoform 3 (UniProt Q5T5Y3) 0.091
CNOT4 isoform 6 (UniProt O95628) 0.021
CSTF2 (UniProt P33240) -0.011
CBX5 (UniProt P45973) -0.01
CHD3 isoform 3 (UniProt Q12873) -0.06
CCDC9 (UniProt Q9Y3X0) -0.046
CHERP (UniProt Q8IWX8) 0.011
COQ9 (UniProt O75208) 0.052
CPQ (UniProt Q9Y646) 0.012
CD81 (UniProt P60033) 0.108
CDK6 (UniProt Q00534) -0.019
CHMP4C (UniProt Q96CF2) -0.008
CHAC2 (UniProt Q8WUX2) -0.004
CSNK2B (UniProt P67870) 0.038
CBR1 (UniProt P16152) 0.081
CRKL (UniProt P46109) 0.004
CHD4 isoform 2 (UniProt Q14839) -0.063
COA6 isoform 2 (UniProt Q5JTJ3) -0.097
CNDP2 (UniProt Q96KP4) 0.066
CETN2 (UniProt P41208) -0.013
CAMKK2 (UniProt Q96RR4) -0.083
CKS1B (UniProt P61024) 0.067
CHEK1 (UniProt O14757) 0.021
CLPP (UniProt Q16740) 0.115
CDK9 isoform 2 (UniProt P50750) -0.091
CHAMP1 (UniProt Q96JM3) 0.026
CCDC167 (UniProt Q9P0B6) -0.185
CALCOCO2 isoform 4 (UniProt Q13137) -0.013
CPSF3 (UniProt Q9UKF6) -0.071
CLASP2 isoform 3 (UniProt O75122) 0.013
CLSPN (UniProt Q9HAW4) -0.021
COMMD2 (UniProt Q86X83) -0.099
CLCN3 (UniProt P51790) 0.03
CCNK isoform 4 (UniProt O75909) -0.118
